Reference: article PMC13083723 (Patterns, 2026)
In all, about 5,400 compounds went through this assay and about 190 (3.5%) showed an effect of 50% or more. Shown is part of a subset that was picked to be rich in strong results.

Test system: Vero-E6
Experiment: primary screen, phospholipidosis by LipidTOX staining; higher = more effect of the substance
Settings: 10 µM
Experimental: To measure drug-induced PLD in Vero-E6 cells, we used the HCS LipidTOX Red Phospholipidosis Detection Reagent (Invitrogen, #H34351), which is non-toxic to cell growth and remains well retained after aldehyde fixation. In this setup, compounds (at 10 μM concentration) and controls (amiodarone: 10 μM concentration; DMSO: 0.1 v/v %) were added to clear-bottom, 384-well plates (PhenoPlate 384-well, black, optically clear flat bottom, tissue-culture treated, Revvity #6057302) using the Echo Liquid Handler (Labcyte).

Structure (SMILES)	result_ITMP [%]
Cc1cc(N2CCOCC2)cc2nc(-c3c(NC[C@@H](O)c4cccc(Cl)c4)cc[nH]c3=O)[nH]c12	-0.86
O=C(O)CCc1nc2ccccc2[nH]1	-0.69
CO[C@H]1CC[C@H](N(c2cc(C3=CCCCC3)sc2C(=O)[O-])C(=O)[C@H]2CC[C@H](C)CC2)CC1	-0.87
NC(N)=NC(=O)c1cnn(-c2cccc3ncccc23)c1C1CC1	-1.94
C1Cc2[nH]nc(-c3nnn[nH]3)c2C1	-1.64
COc1ccc2nc3ccc(Cl)cc3c(SCCCN)c2c1	-9.55
CC(=O)Nc1ccc(C(=O)NC(C)(C)C)cc1	-9.36
Cc1c(S(=O)(=O)[O-])oc2c1C(=O)C(=O)c1c-2ccc2c1CCCC2(C)C	-1.56
CCn1c2ccccc2c2cc(Nc3ccnc(NCCCN4CCOCC4)n3)ccc21	57.6
O=C(CCCN1CCC(O)(c2ccc(Br)cc2)CC1)c1ccc(F)cc1	14.8
CC(O)COC[C@H]1OC2O[C@H]3[C@H](O)[C@@H](O)C(O[C@H]4[C@H](O)[C@@H](O)C(O[C@H]5[C@H](O)[C@@H](O)C(O[C@H]6[C@H](O)[C@@H](O)C(O[C@H]7[C@H](O)[C@@H](O)C(O[C@H]8[C@H](O)[C@@H](O)C(O[C@H]1[C@H](O)[C@H]2O)O[C@@H]8COCC(C)O)O[C@@H]7COCC(C)O)O[C@@H]6COCC(C)O)O[C@@H]5COCC(C)O)O[C@@H]4COCC(C)O)O[C@@H]3COCC(C)O (stereo partly drawn)	-3.69
CCOc1ccc(-c2ccc(Cn3c(CC(C)(C)C(=O)[O-])c(SC(C)(C)C)c4cc(OCc5ccc(C)cn5)ccc43)cc2)cn1	0.09
Oc1ncc(F)cn1	-8.73
CN[C@H](CC(C)C)C(=O)NC1C(=O)N[C@@H](CC(N)=O)C(=O)N[C@H]2C(=O)NC3C(=O)N[C@H](C(=O)N[C@@H](C(=O)O)c4cc(O)cc(O)c4-c4cc3ccc4O)[C@H](O)c3ccc(c(Cl)c3)Oc3cc2cc(c3O[C@@H]2OC(CO)[C@@H](O)[C@H](O)[C@H]2O[C@H]2C[C@](C)(N)[C@H](O)[C@H](C)O2)Oc2ccc(cc2Cl)[C@H]1O (stereo partly drawn)	-7.09
CCN1C(=O)CN=C2NC=C(c3ccc(-c4nnc[nH]4)nc3C)N=C21	-2.57
C=C[C@@]1(C)CC(=O)[C@]2(O)[C@@]3(C)[C@@H](O)CCC(C)(C)[C@@H]3C(OC(=O)CCN(C)C)C(OC(C)=O)[C@@]2(C)O1 (stereo partly drawn)	4.63
C[C@]12CCC(=O)C=C1CCC1C2CC[C@@]2(C)C1CC[C@@H]2O (stereo partly drawn)	2.46
N=C1NCCN1CC(=O)O	1.96
CS(=O)(=O)CCNCc1ccc(-c2ccc3ncnc(Nc4ccc(OCc5cccc(F)c5)c(Cl)c4)c3c2)o1	91.4
CN(C)CCCOc1nn(Cc2ccccc2)c2ccccc12	51.2
Cc1cc(CN2CCN(c3c(Br)cnc4[nH]c(-c5ccc(N6CCN(C)CC6)cc5)nc34)CC2)no1	-0.42
CC(=O)NNC(=O)N1Cc2ccccc2Oc2ccc(Cl)cc21	-0.36
COc1cccc(CCc2ccccc2OCC[C@@H]2C[C@@H](O)CN2C)c1	90.4
Cc1noc(-c2ccc(-c3ccc(CC(=O)[O-])cc3)cc2)c1NC(=O)O[C@H](C)c1ccccc1	-0.34
C[C@H](Cc1ccc(OCC(=O)[O-])cc1)NC[C@H](O)c1cccc(Cl)c1	-1.85
CN1C2C[C@H](OC(=O)[C@H](CO)c3ccccc3)C[C@H]1[C@H]1OC21 (stereo partly drawn)	-1.02
CNCc1ccc(C)c(NC(=O)c2ccc(Nc3nc(-c4ccccc4)c4ccccc4n3)cc2)c1	67.4

Structure (SMILES)	result_ITMP [%]
CC#C[C@@H](CC(=O)[O-])c1ccc(OCc2cccc(-c3ccc(C(F)(F)F)cc3)c2)cc1	2.55
CN(C)CCC=C1c2ccccc2CCc2ccccc21	39.7
CO/N=C(\C(=O)N[C@@H]1C(=O)N2C(C(=O)[O-])=C(COC(N)=O)CS[C@H]12)c1ccco1	-1.04
COc1cc(N2CCC(N)CC2)ccc1Nc1ncc(Cl)c(-c2c[nH]c3ccccc23)n1	15.8
Cc1ccc(C(=O)Nc2ccc(CN3CCN(C)CC3)c(C(F)(F)F)c2)cc1C#Cc1cnc2cccnn12	11.4
O=C(Nc1ccc(F)cc1)N1CCc2ccccc2C1c1ccc(C(F)(F)F)cc1 (stereo not drawn)	-0.7
COc1cc(CN(CCN)C(=O)c2cccs2)ccc1OCc1ccccc1	85.4
Cc1ccc(Sc2ccccc2N2CCNCC2)c(C)c1	57.3
O=C1[C@@H]2[C@H]3CC[C@H](C3)[C@@H]2C(=O)N1CCCCN1CCN(c2ncccn2)CC1	-0.39
CCCC(CCC)C(=O)NCC(N)=O	-5.65
CCCC[N+]1(C)[C@@H]2C[C@@H](OC(=O)[C@H](CO)c3ccccc3)C[C@H]1[C@@H]1O[C@@H]12 (stereo partly drawn)	-5.86
O=C(NC1CCN(CCCCC2(C(=O)NCC(F)(F)F)c3ccccc3-c3ccccc32)CC1)c1ccccc1-c1ccc(C(F)(F)F)cc1	62.5
O=S(=O)(OC[C@H]1O[C@@](COS(=O)(=O)[O][Al]([OH])[OH])(O[C@H]2O[C@H](COS(=O)(=O)[O][Al]([OH])[OH])[C@@H](OS(=O)(=O)[O][Al]([OH])[OH])[C@H](OS(=O)(=O)[O][Al]([OH])[OH])[C@H]2OS(=O)(=O)[O][Al]([OH])[OH])[C@@H](OS(=O)(=O)[O][Al]([OH])[OH])[C@@H]1OS(=O)(=O)[O][Al]([OH])[OH])[O][Al]([OH])[OH]	6.9
CN1CCC[C@@H]1CCO[C@](C)(c1ccccc1)c1ccc(Cl)cc1	90.6
CCCCN1[C@@H]2CC[C@H]1C[C@@H](OC(c1ccc(F)cc1)c1ccc(F)cc1)C2	51.4
CCC1=C[C@@H]2C[N@](C1)Cc1c([nH]c3ccccc13)[C@@](C(=O)OC)(c1cc3c(cc1OC)N(C)[C@H]1[C@@](O)(C(=O)OC)[C@H](OC(C)=O)[C@]4(CC)C=CCN5CC[C@]31[C@@H]54)C2	7.31
CC[N+](CC)(CCNC(=O)C(=O)NCC[N+](CC)(CC)Cc1ccccc1Cl)Cc1ccccc1Cl	-0.68
CCc1oc2ccccc2c1C(=O)c1cc(Br)c(O)c(Br)c1	0.74
O[C@@H]1CCCC[C@H]1N1CCC(c2ccccc2)CC1 (racemic)	-4.38
CCCCN1CCC(CCC(=O)c2cc(Cl)c(N)cc2OC)CC1	5.01
CC(=O)O.CC(=O)O.N.NC1CCCCC1.[Cl][Pt][Cl]	-1.8
Cn1cc(/C=C2/C(=O)Nc3cccnc32)c2ccccc21	2.75
C[N+]1(C)[C@@H]2C[C@@H](OC(=O)C(O)(c3cccs3)c3cccs3)C[C@H]1[C@@H]1O[C@@H]12	-2.59
Cc1c(-c2ccc(-c3ccccc3F)cc2)nc2ccc(F)cc2c1C(=O)[O-]	5.08
CNC(=O)c1ccccc1Nc1nc(Nc2ccc(N3CCOCC3)cc2OC)ncc1Cl	3.78
O=C1CN(/N=C/c2ccc(-c3ccc([N+](=O)[O-])cc3)o2)C(=O)[N-]1	-3.77
CC(COc1ccccc1Cc1ccccc1)N1CCCCC1 (stereo not drawn)	72
